Screen size: about 5,500 compounds; about 2,000 (36%) were called active. About 18% were inconclusive and are not listed. Cut-off read from the data, not from the text of the source: active = normalized growth mostly below about 0.91 (no sharp cut-off); inconclusive = no clear call, values can overlap the other calls; inactive = mostly above about 0.92. The list shows a part of the results.
Experiment: chemical genetic growth profiling, strain panel (AID 1159580);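 note: tested at 20 µM; growth read once vehicle control cultures reached saturation at 30 °C; 1 = growth at the plate median or of vehicle wells; lower values mean less growth of the strain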
Details: growth OD

Measured: normalized growth

CC[C@]12CCCN3CCc4c(n(c5ccccc45)C(=O)C1)[C@@H]32
active: S. cerevisiae deletion strains, locus YDR162C, strain NBP2, hits give low values 0.552 | S. cerevisiae deletion strains, locus YGL248W, strain PDE1, hits give low values 0.857 | S. cerevisiae deletion strains, locus YHR030C, strain SLT2, hits give low values 0.885 | S. cerevisiae deletion strains, locus YLR342W, strain FKS1 (second series), hits give low values 1.21 [resistant]
inactive: S. cerevisiae deletion strains, locus YAL013W, strain DEP1, hits give low values 0.967 | S. cerevisiae deletion strains, locus YAL021C, strain ccr4, hits give low values 0.968 | S. cerevisiae deletion strains, locus YAL026C, strain drs2, hits give low values 1.04 | S. cerevisiae deletion strains, locus YAL030W, strain snc1, hits give low values 1.01 | S. cerevisiae deletion strains, locus YBL061C, strain skt5, hits give low values 1.01 | S. cerevisiae deletion strains, locus YBR009C, strain hhf1, hits give low values 1.01 | S. cerevisiae deletion strains, locus YBR021W, strain FUR4, hits give low values 1.07 | S. cerevisiae deletion strains, locus YBR023C, strain chs3, hits give low values 1 | S. cerevisiae deletion strains, locus YBR171W, strain sec66, hits give low values 0.999 | S. cerevisiae deletion strains, locus YBR229C, strain ROT2, hits give low values 1.02 | S. cerevisiae deletion strains, locus YBR231C, strain swc5, hits give low values 1.01 | S. cerevisiae deletion strains, locus YBR279W, strain paf1, hits give low values 1 | S. cerevisiae deletion strains, locus YCL011C, strain gbp2, hits give low values 1.01 | S. cerevisiae deletion strains, locus YCL016C, strain dcc1, hits give low values 0.983 | S. cerevisiae deletion strains, locus YCL029C, strain bik1, hits give low values 0.989 | S. cerevisiae deletion strains, locus YCL069W, strain vba3, hits give low values 1 | S. cerevisiae deletion strains, locus YCR088W, strain abp1, hits give low values 1.01 | S. cerevisiae deletion strains, locus YDL005C, strain med2, hits give low values 1 | S. cerevisiae deletion strains, locus YDL035C, strain GPR1, hits give low values 0.941 | S. cerevisiae deletion strains, locus YDL040C, strain nat1, hits give low values 1 | S. cerevisiae deletion strains, locus YDL074C, strain BRE1, hits give low values 0.9 | S. cerevisiae deletion strains, locus YDL101C, strain DUN1, hits give low values 0.977 | S. cerevisiae deletion strains, locus YDL134C, strain PPH21, hits give low values 0.951 | S. cerevisiae deletion strains, locus YDL185W, strain tfp1, hits give low values 0.953 | S. cerevisiae deletion strains, locus YDL192W, strain arf1, hits give low values 0.977 | S. cerevisiae deletion strains, locus YDR001C, strain nth1, hits give low values 0.998 | S. cerevisiae deletion strains, locus YDR069C, strain doa4, hits give low values 1.04 | S. cerevisiae deletion strains, locus YDR101C, strain arx1, hits give low values 0.98 | S. cerevisiae deletion strains, locus YDR137W, strain rgp1, hits give low values 1.15 | S. cerevisiae deletion strains, locus YDR150W, strain NUM1, hits give low values 0.988 | S. cerevisiae deletion strains, locus YDR159W, strain sac3, hits give low values 0.995 | S. cerevisiae deletion strains, locus YDR195W, strain ref2 1.01 | S. cerevisiae deletion strains, locus YDR297W, strain sur2, hits give low values 1.01 | S. cerevisiae deletion strains, locus YDR318W, strain mcm21, hits give low values 0.978 | S. cerevisiae deletion strains, locus YDR334W, strain swr1, hits give low values 1 | S. cerevisiae deletion strains, locus YDR335W, strain msn5, hits give low values 0.998 | S. cerevisiae deletion strains, locus YDR388W, hits give low values 0.993 | S. cerevisiae deletion strains, locus YDR392W, strain spt3, hits give low values 0.804 | S. cerevisiae deletion strains, locus YDR502C, strain sam2, hits give low values 0.984 | S. cerevisiae deletion strains, locus YEL003W, strain gim4, hits give low values 1 | S. cerevisiae deletion strains, locus YEL037C, strain rad23, hits give low values 0.993 | S. cerevisiae deletion strains, locus YEL061C, strain CIN8 (second series), hits give low values 1 | S. cerevisiae deletion strains, locus YEL061C, strain CIN8, hits give low values 0.992 | S. cerevisiae deletion strains, locus YER015W, strain faa2, hits give low values 0.997 | S. cerevisiae deletion strains, locus YER016W, strain bim1, hits give low values 0.999 | S. cerevisiae deletion strains, locus YER110C, hits give low values 0.975 | S. cerevisiae deletion strains, locus YER111C, strain swi4, hits give low values 0.998 | S. cerevisiae deletion strains, locus YER155C, strain BEM2 (second series), hits give low values 0.976 | S. cerevisiae deletion strains, locus YER155C, strain BEM2, hits give low values 1.01 | S. cerevisiae deletion strains, locus YER167W, strain BCK2, hits give low values 1 | S. cerevisiae deletion strains, locus YFR010W, strain ubp6, hits give low values 1.01 | S. cerevisiae deletion strains, locus YGL078C, strain dbp3, hits give low values 0.983 | S. cerevisiae deletion strains, locus YGL086W, strain mad1, hits give low values 0.992 | S. cerevisiae deletion strains, locus YGL167C, strain pmr1, hits give low values 0.98 | S. cerevisiae deletion strains, locus YGL173C, strain kem1, hits give low values 1.02 | S. cerevisiae deletion strains, locus YGL227W, strain vid30, hits give low values 1.01 | S. cerevisiae deletion strains, locus YGL240W, strain doc1, hits give low values 0.999 | S. cerevisiae deletion strains, locus YGL253W, strain hxk2, hits give low values 1.03 | S. cerevisiae deletion strains, locus YGR135W, strain pre9, hits give low values 0.97 | S. cerevisiae deletion strains, locus YGR252W, strain gcn5, hits give low values 1.03 | S. cerevisiae deletion strains, locus YHR013C, strain ard1, hits give low values 0.98 | S. cerevisiae deletion strains, locus YHR027C, strain rpn1, hits give low values 1 | S. cerevisiae deletion strains, locus YHR079C, strain IRE1 (second series), hits give low values 0.982 | S. cerevisiae deletion strains, locus YHR094C, strain hxt1, hits give low values 0.99 | S. cerevisiae deletion strains, locus YHR129C, strain ARP1, hits give low values 0.993 | S. cerevisiae deletion strains, locus YHR142W, strain chs7, hits give low values 1.01 | S. cerevisiae deletion strains, locus YHR200W, strain rpn10, hits give low values 0.981 | S. cerevisiae deletion strains, locus YIL066C, strain RNR3, hits give low values 0.987 | S. cerevisiae deletion strains, locus YIL073C, strain SPO22, hits give low values 0.692 | S. cerevisiae deletion strains, locus YIL125W, strain kgd1, hits give low values 0.989 | S. cerevisiae deletion strains, locus YIR030C, strain dcg1, hits give low values 0.978 | S. cerevisiae deletion strains, locus YJL092W, strain hpr5, hits give low values 0.997 | S. cerevisiae deletion strains, locus YJL095W, strain BCK1 (second series), hits give low values 0.996 | S. cerevisiae deletion strains, locus YJL095W, strain BCK1, hits give low values 0.956 | S. cerevisiae deletion strains, locus YJL115W, strain asf1, hits give low values 0.994 | S. cerevisiae deletion strains, locus YJL129C, strain trk1, hits give low values 1.01 | S. cerevisiae deletion strains, locus YJL134W, strain LCB3, hits give low values 0.993 | S. cerevisiae deletion strains, locus YJL154C, strain vps35, hits give low values 0.993 | S. cerevisiae deletion strains, locus YJL164C, strain tpk1, hits give low values 0.984 | S. cerevisiae deletion strains, locus YJL166W, strain qcr8, hits give low values 1.01 | S. cerevisiae deletion strains, locus YJL168C, strain set2, hits give low values 0.992 | S. cerevisiae deletion strains, locus YJL187C, strain SWE1 (second series), hits give low values 0.966 | S. cerevisiae deletion strains, locus YJL187C, strain SWE1, hits give low values 1.01 | S. cerevisiae deletion strains, locus YJR043C, strain POL32, hits give low values 0.998 | S. cerevisiae deletion strains, locus YKL009W, strain mrt4, hits give low values 0.95 | S. cerevisiae deletion strains, locus YKL068W, hits give low values 0.981 | S. cerevisiae deletion strains, locus YKL085W, strain MDH1 (second series), hits give low values 0.976 | S. cerevisiae deletion strains, locus YKL085W, strain MDH1, hits give low values 0.976 | S. cerevisiae deletion strains, locus YKL160W, strain elf1, hits give low values 0.974 | S. cerevisiae deletion strains, locus YKL190W, strain CNB1, hits give low values 0.941 | S. cerevisiae deletion strains, locus YKR001C, strain vps1, hits give low values 0.955 | S. cerevisiae deletion strains, locus YKR026C, strain gcn3, hits give low values 0.996 | S. cerevisiae deletion strains, locus YKR091W, strain srl3, hits give low values 0.996 | S. cerevisiae deletion strains, locus YLL001W, strain dnm1, hits give low values 0.956 | S. cerevisiae deletion strains, locus YLL026W, hits give low values 0.994 | S. cerevisiae deletion strains, locus YLL041C, strain sdh2, hits give low values 1.01 | S. cerevisiae deletion strains, locus YLR027C, strain aat2, hits give low values 1.01 | S. cerevisiae deletion strains, locus YLR039C, strain RIC1, hits give low values 0.741 | S. cerevisiae deletion strains, locus YLR058C, strain SHM2, hits give low values 0.991 | S. cerevisiae deletion strains, locus YLR102C, strain apc9, hits give low values 0.985 | S. cerevisiae deletion strains, locus YLR221C, strain rsa3, hits give low values 1.04 | S. cerevisiae deletion strains, locus YLR258W, strain gsy2, hits give low values 1 | S. cerevisiae deletion strains, locus YLR262C, strain YPT6 (second series), hits give low values 0.991 | S. cerevisiae deletion strains, locus YLR262C, strain YPT6, hits give low values 0.776 | S. cerevisiae deletion strains, locus YLR268W, strain sec22, hits give low values 0.971 | S. cerevisiae deletion strains, locus YLR320W, strain mms22, hits give low values 1 | S. cerevisiae deletion strains, locus YLR330W, strain CHS5, hits give low values 0.956 | S. cerevisiae deletion strains, locus YLR342W, strain FKS1, hits give low values 0.999 | S. cerevisiae deletion strains, locus YLR357W, strain rsc2, hits give low values 0.994 | S. cerevisiae deletion strains, locus YLR370C, strain arc18, hits give low values 0.996 | S. cerevisiae deletion strains, locus YLR371W, strain rom2, hits give low values 0.983 | S. cerevisiae deletion strains, locus YLR384C, strain iki3, hits give low values 1.03 | S. cerevisiae deletion strains, locus YLR418C, strain cdc73, hits give low values 0.906 | S. cerevisiae deletion strains, locus YML016C, strain PPZ1, hits give low values 1 | S. cerevisiae deletion strains, locus YML032C, strain rad52, hits give low values 0.99 | S. cerevisiae deletion strains, locus YML120C, strain ndi1, hits give low values 0.986 | S. cerevisiae deletion strains, locus YML124C, strain tub3, hits give low values 0.979 | S. cerevisiae deletion strains, locus YMR058W, strain fet3, hits give low values 1.01 | S. cerevisiae deletion strains, locus YMR078C, strain ctf18, hits give low values 0.973 | S. cerevisiae deletion strains, locus YMR125W, strain sto1, hits give low values 0.994 | S. cerevisiae deletion strains, locus YMR129W, hits give low values 1 | S. cerevisiae deletion strains, locus YMR205C, strain PFK2, hits give low values 0.991 | S. cerevisiae deletion strains, locus YMR223W, strain ubp8, hits give low values 0.968 | S. cerevisiae deletion strains, locus YMR231W, strain pep5, hits give low values 0.997 | S. cerevisiae deletion strains, locus YMR307W, strain GAS1, hits give low values 0.685 | S. cerevisiae deletion strains, locus YNL067W, strain RPL9B, hits give low values 0.906 | S. cerevisiae deletion strains, locus YNL071W, strain lat1, hits give low values 0.996 | S. cerevisiae deletion strains, locus YNL209W, strain ssb2, hits give low values 0.983 | S. cerevisiae deletion strains, locus YNL233W, strain BNI4, hits give low values 0.943 | S. cerevisiae deletion strains, locus YNL248C, strain rpa49, hits give low values 1.02 | S. cerevisiae deletion strains, locus YNL250W, strain rad50, hits give low values 0.988 | S. cerevisiae deletion strains, locus YNL271C, strain bni1, hits give low values 0.978 | S. cerevisiae deletion strains, locus YNL298W, strain CLA4, hits give low values 0.998 | S. cerevisiae deletion strains, locus YNL307C, strain MCK1, hits give low values 0.984 | S. cerevisiae deletion strains, locus YNL322C, strain KRE1 (second series), hits give low values 0.979 | S. cerevisiae deletion strains, locus YNL322C, strain KRE1, hits give low values 0.983 | S. cerevisiae deletion strains, locus YNR049C, strain mso1, hits give low values 1.01 | S. cerevisiae deletion strains, locus YNR052C, strain pop2, hits give low values 0.986 | S. cerevisiae deletion strains, locus YOL012C, strain htz1 0.684 | S. cerevisiae deletion strains, locus YOL147C, strain pex11, hits give low values 0.989 | S. cerevisiae deletion strains, locus YOR001W, strain rrp6, hits give low values 1.02 | S. cerevisiae deletion strains, locus YOR061W, strain CKA2, hits give low values 0.966 | S. cerevisiae deletion strains, locus YOR069W, strain VPS5, hits give low values 0.987 | S. cerevisiae deletion strains, locus YOR070C, strain gyp1, hits give low values 1 | S. cerevisiae deletion strains, locus YOR080W, strain dia2, hits give low values 1 | S. cerevisiae deletion strains, locus YOR083W, strain WHI5, hits give low values 0.972 | S. cerevisiae deletion strains, locus YOR106W, strain vam3, hits give low values 0.981 | S. cerevisiae deletion strains, locus YOR136W, strain idh2, hits give low values 0.977 | S. cerevisiae deletion strains, locus YOR144C, strain elg1, hits give low values 0.99 | S. cerevisiae deletion strains, locus YOR184W, strain ser1, hits give low values 0.94 | S. cerevisiae deletion strains, locus YOR265W, strain rbl2, hits give low values 0.994 | S. cerevisiae deletion strains, locus YOR270C, strain vph1, hits give low values 1.06 | S. cerevisiae deletion strains, locus YOR290C, strain snf2, hits give low values 0.98 | S. cerevisiae deletion strains, locus YOR316C, strain cot1, hits give low values 0.987 | S. cerevisiae deletion strains, locus YPL051W, strain arl3, hits give low values 0.968 | S. cerevisiae deletion strains, locus YPL078C, strain atp4, hits give low values 0.969 | S. cerevisiae deletion strains, locus YPL106C, strain sse1, hits give low values 0.973 | S. cerevisiae deletion strains, locus YPL240C, strain hsp82, hits give low values 1 | S. cerevisiae deletion strains, locus YPL241C, strain CIN2, hits give low values 0.991 | S. cerevisiae deletion strains, locus YPR119W, strain clb2, hits give low values 0.976 | S. cerevisiae deletion strains, locus YPR141C, strain kar3, hits give low values 0.977 | S. cerevisiae deletion strains, locus YPR163C, strain tif3, hits give low values 0.988 | S. cerevisiae deletion strains, locus YPR167C, strain met16, hits give low values 0.974 | S. cerevisiae deletion strains, strain wtn01, hits give low values 0.973 | S. cerevisiae strains, strain wild type, hits give low values 0.967

Reference: PubChem BioAssay AID1159580 (chemical genetic matrix, 2015)
